# Literature values as cited in PubChem BioAssay AID977611.
# Among all 3,900 compounds or so, about 3,900 (100%) were called active. No cut-off is given here; in the data, nearly all actives have Kd up to about 4200 µM. The set was probably picked from earlier hits. Some of the results follow. Starred links: 1 amine or outer side, 2 acyl side, 3 side chain; linkers in the order of their positions; H or OH if unused. Positions of bridges follow the written chain, without caps; N, C: chain ends. Non-standard residues stand in square brackets, D forms with d. Square brackets hold non-standard residues; d marks the D form. Residues, ends and D or L forms follow the SMILES beside them. Peptide text beside a SMILES is read from it. Thr(P(OH)3+) = C[C@@H](O[P+](O)(O)O)[C@H](N)C(=O)O; X1 = C[C@](CCCCCC=[*:3])(N[*:1])C(=O)[*:2]; X2 = C[C@@](CCCCC=[*:3])(N[*:1])C(=O)[*:2]; Orn(CH(NH2)2) = NC(N)NCCC[C@H](N)C(=O)O; R8 = C=CCCCCCC[C@@](C)(N)C(=O)O; S5 = C=CCCC[C@](C)(N)C(=O)O; Abu = CC[C@H](N)C(=O)O
# Experiment: PubChem AID 977611
# Settings: PDB protein-ligand complexes, literature Kd
compound,measurement,setting,value
H-LAPPKPPLPE-OH,Kd,"protein: The second SH3 domain from CAP/Ponsin, SH3b, PDB entry 4ln2",248 µM (active)
H-APPPRPPPPE-OH,Kd,"protein: The first SH3 domain from CAP/Ponsin, SH3a, PDB entry 4lnp",214 µM (active)
CC(C)C[C@H](NC(=O)[C@@H]1CCCN1C(=O)[C@@H]1CCCN1C(=O)[C@H](CC(C)C)NC(=O)[C@@H]1CCCN1C(=O)[C@H](CCCNC(N)N)NC(=O)[C@@H](N)CCCCN)C(=O)N1CCC[C@H]1C(=O)N[C@@H](CO)C(=O)O (H-K[Orn(CH(NH2)2)]PLPPLPS-OH),Kd,"protein: phosphatidylinositol 3-kinase (PI3K) SH3 domain, PDB entry 3i5r",40 µM (active)
CC(C)CCCCCCC(=O)N[C@H]1[C@H](Oc2c3cc4cc2Oc2ccc(cc2Cl)C[C@H]2NC(=O)[C@H](N)c5ccc(O)c(c5)Oc5cc(O)cc(c5)[C@H](NC2=O)C(=O)N[C@H]4C(=O)N[C@H]2C(=O)N[C@H](C(=O)N[C@H](C(=O)O)c4cc(O)cc(O)c4-c4cc2ccc4O)[C@H](O)c2ccc(cc2)O3)O[C@H](CO)[C@@H](O)[C@@H]1O,Kd,"protein: Maltose-binding periplasmic protein, C-terminal fused by Cys-Lys-D-Ala-D-Ala, PDB entry 3vfj",0.091 µM (active)
H-GSYGHLSIGT-OH,Kd,"protein: Sufu, PDB entry 4kmd",3.86 µM (active)
H-SYGHLSIG-OH,Kd,"protein: MALTOSE-BINDING PERIPLASMIC PROTEIN, SUPPRESSOR OF FUSED HOMOLOG (W61D, L62S, G63F, P453A, K457A mutation), PDB entry 4blb",4.47 µM (active)
OS(O)(O)CCNC1CCCCC1,Kd,"protein: Interleukin-13 receptor subunit alpha-1, PDB entry 4hwb",0.00057 µM (active)
CC(=O)NCCCC[C@H](NC(=O)[C@H](CCCNC(N)N)NC(=O)[C@H](C)NC(=O)[C@@H](NC(=O)[C@H](CCC(N)=O)NC(=O)[C@H](CCCCN)NC(=O)[C@@H](NC(=O)[C@H](CCCNC(N)N)NC(=O)[C@H](C)N)[C@@H](C)O)[C@@H](C)O)C(=O)N[C@@H](CO)C(=O)N[C@H](C(=O)NCC(=O)NCC(=O)N[C@@H](CCCCN)C(=O)N[C@@H](C)C(=O)O)[C@@H](C)O,Kd,"protein: Histone acetyltransferase PCAF, PDB entry 2rnw",1050 µM (active)
C[C@H](N)C(=O)N[C@@H](CCCNC(N)N)C(=O)N[C@H](C(=O)N[C@@H](CCCC[N+](C)(C)C)C(=O)N[C@@H](CCC(N)=O)C(=O)N[C@H](C(=O)N[C@@H](C)C(=O)N[C@@H](CCCNC(N)N)C(=O)N[C@@H](CCCCN)C(=O)N[C@@H](CO)C(=O)N[C@H](C(=O)NCC(=O)NCC(=O)N[C@@H](CCCCN)C(=O)N[C@@H](C)C(=O)O)[C@@H](C)O)[C@@H](C)O)[C@@H](C)O,Kd,"protein: bromodomain PHD finger transcription factor, PDB entry 2fuu",2.7 µM (active)
O=C(O)c1ccc2cc[nH]c2c1,Kd,"protein: Protease (Q7K, L33I, L63I, C67A, C95A mutation), PDB entry 4ej8",4.1 µM (active)
H-AHGMLKLYYGLS-OH,Kd,"protein: Syntaxin-6, PDB entry 4j2c",5.6 µM (active)
CSCC[C@H](NC(=O)[C@H](C)N)C(=O)N[C@@H](CCCCN)C(=O)N[C@@H](CCCNC(N)N)C(=O)N[C@@H](Cc1cnc[nH]1)C(=O)NCC(=O)N[C@@H](CC(C)C)C(=O)N[C@@H](CC(=O)O)C(=O)N[C@@H](CC(N)=O)C(=O)N[C@@H](Cc1ccc(O)cc1)C(=O)N[C@@H](CCCNC(N)N)C(=O)NCC(=O)N[C@@H](Cc1ccc(O)cc1)C(=O)N[C@@H](CO)C(=O)O (H-AMK[Orn(CH(NH2)2)]HGLDNY[Orn(CH(NH2)2)]GYS-OH),Kd,"protein: I-Ag7, PDB entry 1f3j",6 µM (active)
CC(C)C[C@H](NC(=O)[C@]1(C)CCC/C=C\CCC[C@](C)(NC(=O)[C@H](CCCNC(N)N)NC(=O)[C@H](CO)NC(=O)[C@H](Cc2ccc(O)cc2)NC(=O)[C@H](CCCNC(N)N)NC(=O)[C@H](CCCCN)NC(=O)[C@@H](N)CCCCN)C(=O)N[C@@H](CCC(N)=O)C(=O)N[C@@H](CC(C)C)C(=O)N[C@@H](CC(C)C)C(=O)N1)C(N)=O,Kd,"protein: EUKARYOTIC TRANSLATION INITIATION FACTOR 4E, PDB entry 4bea",0.005 µM (active)
CC(=O)N[C@H](C(=O)N[C@@H](CO)C(=O)N[C@@H](Cc1ccccc1)C(=O)N[C@]1(C)CCCCCC/C=C/CCC[C@@](C)(C(N)=O)NC(=O)[C@H](CC(C)C)NC(=O)[C@H](CC(C)C)NC(=O)[C@H](Cc2ccc(O)cc2)NC(=O)[C@H](Cc2c[nH]c3ccccc23)NC(=O)[C@H](Cc2ccc(O)cc2)NC(=O)[C@H](CCC(=O)O)NC1=O)[C@@H](C)O (Ac-TSF[R8]EYWYLL[S5]-NH2; staple (E) 4-11),Kd,"protein: E3 UBIQUITIN-PROTEIN LIGASE MDM2-M62A, PDB entry 4umn",0.0631 µM (active)
CC[C@H](N)C(=O)N[C@H](C(=O)N[C@@H](Cc1ccccc1)C(=O)N[C@]1(C)CCCCC/C=C/CCCC[C@@](C)(C(=O)N[C@@H](CCC(N)=O)C(=O)N[C@@H](CC(N)=O)C(=O)O)NC(=O)[C@H](CC(C)C)NC(=O)[C@H](CC(C)C)NC(=O)[C@H](CCCNC(N)N)NC(=O)[C@H](Cc2c[nH]c3ccccc23)NC(=O)[C@H](CC(C)C)NC(=O)[C@H](CC(N)=O)NC1=O)[C@@H](C)O (H-[Abu]TF[X1]NLW[Orn(CH(NH2)2)]LL[X2]QN-OH; staple (E) 4-11),Kd,"protein: E3 ubiquitin-protein ligase Mdm2, PDB entry 3v3b",0.055 µM (active)
COc1cc(-c2ccc3ncc(-c4cccc([C@@H](O)NCCN(C)C)c4)n3n2)ccc1O,Kd,"protein: Death-associated protein kinase 1 DAPK1, PDB entry 4txc",0.24 µM (active)
CC(C)[C@H](NC(=O)[C@H](CCCCN)NC(=O)[C@H](CCCNC(N)N)NC(=O)[C@H](CCCCN)NC(=O)[C@H](CCCCN)NC(=O)[C@H](CCCCN)NC(=O)[C@@H]1CCCN1C(=O)[C@@H]1CCCN1C(=O)[C@H](CO)NC(=O)CN)C(=O)NCC(=O)O (H-GSPPKKK[Orn(CH(NH2)2)]KVG-OH),Kd,"protein: IMPORTIN SUBUNIT ALPHA-1A, PDB entry 4b8o",0.004 µM (active)
CC(C)[C@H](NC(=O)[C@H](C)NC(=O)[C@@H](NC(=O)[C@@H](N)CCCCN)C(C)C)C(=O)N[C@H](C(=O)N[C@@H](CCCNC(N)N)C(=O)N[C@H](C(=O)N1CCC[C@H]1C(=O)N1CCC[C@H]1C(=O)N[C@@H](CCCCN)C(=O)O)[C@@H](C)O[P+](O)(O)O)C(C)C (H-KVAVV[Orn(CH(NH2)2)][Thr(P(OH)3+)]PPK-OH),Kd,"protein: anti-ptau heavy chain and anti-ptau light chain, PDB entry 4glr",0.00035 µM (active)
CC(C)C[C@H](NC(=O)[C@@H]1CCCN1C(=O)[C@@H]1CCCN1C(=O)[C@@H](NC(=O)[C@@H]1CCCN1C(=O)[C@H](CC(C)C)NC(=O)[C@@H](N)CC(C)C)[C@@H](C)O)C(=O)N[C@@H](CO)C(=O)N1CCC[C@H]1C(=O)N[C@@H](CO)C(=O)N[C@@H](CCCNC(N)N)C(=O)N[C@@H](CCCNC(N)N)C(=O)N[C@@H](CO)C(=O)NCC(=O)O (H-LLPTPPLSPS[Orn(CH(NH2)2)][Orn(CH(NH2)2)]SG-OH),Kd,"protein: Bin1C SH3 domain, PDB entry 1mv0",93.3 µM (active)
CC(C)C[C@H](NC(=O)CNC(=O)[C@H](CO)NC(=O)[C@@H]1CCCN1C(=O)[C@@H](N)CC(C)C)C(=O)N[C@@H](CC(C)C)C(=O)N[C@H](C(=O)N1CCC[C@H]1C(=O)N1CCC[C@H]1C(=O)N[C@@H](CCC(N)=O)C(=O)N[C@@H](CO[P+](O)(O)O)C(=O)NCC(=O)O)[C@H](C)O[P+](O)(O)O,Kd,"protein: Skp1-Fbw7, PDB entry 2ovq",0.07 µM (active)
